# Rows were chosen to be rich in hits. Some 3.9% of all compounds tested hit in one or more screens of this group.
# NSD2 HMT inh: inhibitors of human histone methyltransferase NSD2; inhibition, % at 12.5 µM; 0.54% of 310,000 active; AID 743445; O96028; NSD2 peptide methylation, AlphaScreen, 120 min; in the data active = inhibition above about 50%
# CASP6 VEID inh: caspase-6 (human) enzyme inhibition; purified caspase-6, Z-VEID-R110 cleavage fluorescence; 0.53% of 350,000 active; AID 686996; inhibition, % at 12.5 µM;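 active = mean inhibition across replicates at least about 35%, with every replicate also reaching that limit, limit read from the data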;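 note: 0% = median of neutral control wells and 100% = no fluorescence left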
# Target sequence (P55212 24-179 limits assumed): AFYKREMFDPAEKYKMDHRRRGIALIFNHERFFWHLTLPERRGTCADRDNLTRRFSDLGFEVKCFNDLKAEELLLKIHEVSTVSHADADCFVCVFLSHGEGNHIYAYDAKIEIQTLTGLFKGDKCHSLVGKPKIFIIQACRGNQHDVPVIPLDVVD
# Target sequence (P55212 194-293 limits assumed): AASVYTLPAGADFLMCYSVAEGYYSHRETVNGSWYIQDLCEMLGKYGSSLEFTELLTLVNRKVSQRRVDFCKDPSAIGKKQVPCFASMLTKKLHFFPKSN
# SUMO Mot1 rescue: blocks SUMOylation pathway, rescuing yeast Mot1-301 growth | S. cerevisiae Mot1-301 growth rescue, ATP luminescence, 38.5C; percent above DMSO median, 100 means doubled | AID 2716 | 1% of 320,000 active | growth rescue, % at 18.8 µM;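 active = every valid replicate shows activation above 250% relative to neutral control wells; inactive = the rest, any valid replicate at or below 250%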;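 note: OY570 slx delta 5 strain wells were the positive control but not used for scaling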
# ALR inh: inhibitors of human sulfhydryl oxidase ALR; purified ALR, DTT oxidation, H2O2 HRP-luminol luminescence; inhibition, % (concentration not given with the values); 3.8% of 290,000 active; AID 485317;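 active = mean replicate inhibition above about 79%, with every replicate also reaching it, limit read from the data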
# Target sequence (P55789 whole entry, looked up): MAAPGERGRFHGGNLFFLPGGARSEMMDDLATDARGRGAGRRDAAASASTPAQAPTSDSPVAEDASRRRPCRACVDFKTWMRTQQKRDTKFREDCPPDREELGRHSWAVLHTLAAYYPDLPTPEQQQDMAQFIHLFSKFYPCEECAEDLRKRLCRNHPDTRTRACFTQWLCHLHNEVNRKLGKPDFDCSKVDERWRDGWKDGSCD
# CDK5 inh: CDK5/p35 (human) kinase inhibition; Q00535+Q15078; Recombinant CDK5/p35, ADP-Glo luminescence, 60 min; inhibition, % at 10 µM; 0.01% of 330,000 active; AID 488839;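 active = highest replicate inhibition of at least 50% and at least 75% of replicates reaching 50%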;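 note: plate controls were DMSO neutral control for no effect and GW8510 at 10 µM for full effect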
# Glyco luc inh: N-linked glycosylation inhibition; D54 ERlucT glycosylation luciferase reporter, 24 h; percent of 100 nM tunicamycin response; reporter increase, % at 12.5 µM; 0.23% of 360,000 active;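 active = mean luciferase reporter signal, scaled so untreated is 0 and the glycosylation-blocking control 100, at or above a set limit in every replicate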;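 note: luciferase carries N-glycosylation sites so blocking glycosylation raises the light; 0% = median of neutral control wells and 100% = median of 100 nM tunicamycin wells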
# Numbers without * were called inactive; i = inactive; . = no result given.
SMILES,NSD2 HMT inh,CASP6 VEID inh,SUMO Mot1 rescue,ALR inh,CDK5 inh,Glyco luc inh
CCCN1C[C@H](C)[C@@H](OC)CN(C)C(=O)c2cc(NC(=O)NC3CCCC3)ccc2OC[C@@H]1C,.,0,.,.,.,.
CC1=C/C(=N\OC(=O)/C=C/c2ccccc2)C(C)=CC1=O,-1,.,6,95*,0,-3
C/C(=N/NC(=O)CSc1nnc(SCc2ccc(C)cc2)s1)c1cccc(O)c1,-1,.,.,.,.,.
CCOC(=O)c1[nH]c2ccc(C)cc2c1NC(=O)CN1CCCCC1,3,.,-10,98*,-1,-1
CCC(=O)Nc1ccc(NCc2cccs2)cc1,1,-1,9,98*,-1,3
C[C@H]1CN([C@@H](C)CO)C(=O)c2cc(NC(=O)Nc3cccc4ccccc34)ccc2O[C@@H]1CN(C)Cc1ccc(C(=O)O)cc1,.,-2,.,.,.,.
C/C(=N\NC(=O)c1c(C)nc2ccccn12)c1ccc(N2CCOCC2)cc1,-3,-2,-5,87*,-1,2
COCCCN1C(=O)[C@@]2(Cc3ccccc31)c1ccccc1C(=O)N(Cc1ccccc1)[C@H]2c1ccc(CO)cc1,.,0,.,.,.,.
CCOC(=O)CSc1nnc(NCC(=O)OC(C)C)c(=O)[nH]1,1,.,4,97*,0,5
CCOC(=O)c1[nH]c2ccc(OC)cc2c1NS(=O)(=O)c1ccc(Cl)s1,-3,.,-4,66,.,-3
O=c1cc(CN2CCN(c3ccc(F)cc3)CC2)nc2sccn12,1,.,-2,98*,-1,-2
O=C(C[C@@H]1C=C[C@@H](NC(=O)Nc2cccc(F)c2)[C@H](CO)O1)NCC1CC1,.,-1,.,.,.,.
O=C(C[C@@H]1CC[C@H]2[C@@H](COC[C@@H](O)CN2CCc2ccccc2)O1)NCc1ccccc1,.,3,.,.,.,.
COc1ccc(OC)c(S(=O)(=O)N2CCC(C(=O)NCc3cccnc3)CC2)c1,1,-1,-19,1,-2,2
C[C@@H]1CCCCO[C@@H](CN(C)S(=O)(=O)c2cccs2)[C@@H](C)CN([C@@H](C)CO)C(=O)c2cc(NS(=O)(=O)c3cccs3)ccc2O1,.,1,.,.,.,.
C[C@@H]1CN([C@@H](C)CO)C(=O)CCCn2cc(nn2)CO[C@H]1CN(C)CC1CCCC1,.,1,.,.,.,.
CCC(=O)N1[C@H](C(=O)NCCCN(C)C)[C@@H](CO)[C@@H]2Cn3c(ccc(-c4ccccc4F)c3=O)[C@@H]21,.,4,.,.,.,.
COc1ccc(-n2nc(C)cc2Nc2ccccc2C(=O)O)cc1,-2,3,29,99*,-1,0
O=C(Cc1c[nH]c2ccccc12)NCc1cccs1,-1,-4,4,22,0,1
O=S(=O)(Cc1ccccc1)Nc1ccccc1,-2,0,5,-6,2,3
CC(C)N1CCN(c2ccc(OC[C@H]3CO[C@](Cn4cncn4)(c4ccc(Cl)cc4Cl)O3)cc2)CC1,.,0,269*,11,-3,-1
c1ccc(-c2cc(NCCN3CCCCC3)c3ccccc3n2)cc1,7,.,46,.,0,71*
C[C@@H]1CN([C@@H](C)CO)C(=O)c2cc(NC(=O)CCC(F)(F)F)ccc2O[C@@H](C)CCCCO[C@H]1CN(C)S(=O)(=O)c1ccc(F)cc1,.,-1,.,.,.,.
Cc1cccc(C)c1NC(=O)C(C1CC1)n1c(=O)c(-c2ccco2)nc2ccccc21 (configuration not stated),.,36*,.,.,.,.
COc1ccccc1NC(=O)N[C@@H]1CC[C@H](CCNC(=O)Cc2ccccn2)O[C@H]1CO,.,-5,.,.,.,.
SMILES,NSD2 HMT inh,CASP6 VEID inh,SUMO Mot1 rescue,ALR inh,CDK5 inh,Glyco luc inh
O=C(C1CC1)N1C[C@H]2[C@@H](c3ccccc31)[C@@H](CO)N2C(=O)Nc1cccc(F)c1,.,-3,.,.,.,.
Cc1ccc(Nc2ccccc2)cc1,2,.,5,7,-3,-1
CC(C)(C)C(=O)NCC12C=CC(O1)C1C(=O)N(c3ccccc3)C(=O)C12 (configuration not stated),1,-2,13,.,-1,2
C=CCn1c(C(c2ccccc2)c2ccccc2)n[nH]c1=S,-2,.,2,.,1,2
Cc1ccc(S/C=C\C(=O)c2ccccc2)cc1,.,1,4,4,0,47*
COc1ccc(S(=O)(=O)Nc2ccc3c(c2)C(=O)N([C@H](C)CO)C[C@H](C)[C@H](CN(C)Cc2ccncc2)OCCCC[C@H](C)O3)cc1,.,-5,.,.,.,.
O=C(CN1CCOc2ccccc21)NCc1ccccc1,.,-1,-22,98*,-7,0
O=C(c1cccc(C(F)(F)F)c1)C1CCCN(C(=O)c2cc(C3CC3)[nH]n2)C1 (configuration not stated),-2,0,8,86*,-1,0
CCOC(=O)c1c(C)[nH]c(C(=O)OCC(=O)Nc2cc(C)ccc2OC)c1C,1,.,-2,-2,0,-1
Nn1c(SCC(=O)Nc2nccs2)nnc1C1CC1,-7,-1,-1,99*,1,2
Cc1ccc(Nc2nnc(SCC(=O)NC(Cc3c[nH]c4ccccc34)C(=O)O)s2)cc1 (configuration not stated),-5,8,139,94*,-1,-1
CN(C)c1ccc(/C=N/NC(=O)CCc2c[nH]c3ccccc23)cc1,10,-5,-9,98*,1,2
Nc1ccc(Cc2nc3cc4ccccc4cc3[nH]2)cc1,0,.,31,-6,.,.
CCN(CC)c1ccc(N=Cc2ccccc2[N+](=O)[O-])cc1,.,-3,10,87*,2,3
CCOc1ccc(Nc2nc3ccccc3n2C)cc1,15,3,2,94*,1,0
C[C@@H]1CCCCO[C@H](CN(C)Cc2ccc(C(F)(F)F)cc2)[C@H](C)CN([C@H](C)CO)C(=O)c2cc(NS(=O)(=O)c3ccc(F)cc3)ccc2O1,.,0,.,.,.,.
N/C(=N\OC(=O)c1ccc(Cl)cc1)c1nonc1N,-5,-1,294*,-5,5,2
COc1ccc(NCc2nnc(SCC(=O)Nc3ccccc3)n2C)cc1,2,-3,8,94*,-1,4
CN(C)c1cccc(C(=O)NCc2ccccc2)c1,8,-2,-2,96*,-2,0

# Screens as filed in PubChem.
